Screening results from PubChem.
Cl transport mod = modulates chloride dependent transport by human KCC2; AID 1456; KCC2 cells, thallium flux FluoZin-2 fluorescence; B-score of Tl+ flux slope (higher = more flux/activation; lower = inhibition) at 10 µM; hit rate 2.2% among 190,000; Q9H2X9;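 active = thallium flux slope and its plate-corrected score both differing from the plate sample mean at a set confidence after two filtering rounds, in either direction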;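 note: slope of fluorescence scaled to starting intensity during 10 to 20 s after thallium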
ROMK primary = human ROMK K+ channel modulation, primary screen | Tet-inducible ROMK, thallium flux fluorescence; actives lie on both sides | hit rate 2% among 130,000 | AID 1918 | P48048 | B-score at 10 µM;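 active = signal ratio slope over the read window, or its plate-corrected B-score, at least 3 SD from the plate mean, either direction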;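 note: B-score of the F/F0 ratio slope over 7 to 12 s after thallium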
Target sequence (P48048 whole entry, looked up): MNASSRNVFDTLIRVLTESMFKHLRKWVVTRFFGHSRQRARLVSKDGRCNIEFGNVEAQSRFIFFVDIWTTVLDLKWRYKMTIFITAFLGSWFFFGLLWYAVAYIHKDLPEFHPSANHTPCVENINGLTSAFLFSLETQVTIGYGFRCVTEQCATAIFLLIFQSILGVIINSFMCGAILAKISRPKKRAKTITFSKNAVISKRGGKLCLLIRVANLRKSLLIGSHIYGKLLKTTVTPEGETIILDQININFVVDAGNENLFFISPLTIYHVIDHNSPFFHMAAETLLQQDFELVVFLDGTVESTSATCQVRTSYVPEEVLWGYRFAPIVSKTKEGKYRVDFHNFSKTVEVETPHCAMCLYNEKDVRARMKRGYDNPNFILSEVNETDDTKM
L major viab = Leishmania major promastigote growth inhibition; Leishmania major promastigotes, resazurin fluorescence viability; inhibition, % at 10 µM; hit rate 9% among 200,000; in the data active = inhibition above about 50%;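 note: promastigotes grown with compound for 44 hours at 28 °C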
Ins promoter up = MIN6 insulin promoter up-regulation; MIN6 insulin promoter-GFP reporter, high-content imaging; hits give high values; z-score at 5 µM; hit rate 0.3% among 190,000; AID 1625;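 active = z-score above 3 at 5 µM with at least 500 cells counted in the well; inconclusive = wells under 500 cells, flagged as cytotoxic or low count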
INS promoter inh = TRM-6 insulin promoter activity inhibition. TRM-6 cells (human fetal islet line), insulin promoter-eGFP reporter, imaging; reporter expression induced with tamoxifen. inhibition, % at 2 µM. hit rate 0.9% among 130,000;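 active = inhibition above the mean plus 3 SD, with well images judged a real hit on visual review, cut at about 60% in these data, passing the limit was not always enough; inconclusive = inhibition over the cutoff but images rejected on review; inactive = inhibition not above the cutoff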
WT yeast gro inh = growth inhibition of WT yeast, mitochondrial fusion screen | AID 1362 | inhibition, % at 10 µM | mitochondrial fusion phenotypic screen, WT strain | hit rate 2.1% among 190,000; in the data active = inhibition above about 58%; tested in S. cerevisiae
KCC2 secondary = confirmation of human KCC2 transport modulators. shares compounds with Cl transport mod. HEK293-KCC2, thallium flux, FluoZin2 fluorescence; hits give high values. normalised thallium flux (F/F0 slope) at 10 µM. hit rate 15% among 3,700. AID 1713;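 active = thallium flux slope above the same plate's solvent-only control mean plus 3 SD; inconclusive = the two replicate wells disagree; inactive = no significant difference from solvent-only control wells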
KCC2 bumet counter = bumetanide-insensitive thallium flux in KCC2 cells with ouabain, counter-screen; hit rate 49% among 3,700; HEK293-KCC2 + bumetanide/ouabain, thallium flux FluoZin2; hits give high values; shares compounds with Cl transport mod; normalized thallium flux at 10 µM;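 active = thallium entry rate above the same plate's blocked-transporter control wells by more than 3 SD; inconclusive = the two repeat wells disagree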;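 note: raw slope of fluorescence over initial fluorescence between 10 and 20 s after thallium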
KCC2 secondary2 = confirmation of human KCC2 transport modulators; shares compounds with Cl transport mod; HEK293-KCC2, thallium flux FluoZin2 fluorescence; actives lie on both sides; F/F0 rise rate, 10–20 s post-thallium; normalized thallium flux at 10 µM; hit rate 23% among 3,700;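 active = thallium flux slope more than 3 SD above or below the plate's solvent-only control mean, mostly below; inconclusive = the two repeat wells disagreed; inactive = no significant shift from solvent-only controls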;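 note: raw slope with 0.1% DMSO as baseline and bumetanide as block control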
HEK counter1 = counter-screen for KCC2 modulators: effect in parental HEK293 cells; shares compounds with Cl transport mod; thallium flux FluoZin2, ouabain; baseline-ratio fluorescence slope, 10–20 s after thallium; thallium flux rate (normalised fluorescence) at 10 µM; hit rate 46% among 3,700;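 active = thallium flux rate significantly above the same plate's solvent-only control wells, beyond their mean plus 3 SD; inconclusive = the two replicate wells gave conflicting results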
KCC2 ouabain = confirmation of human KCC2 modulators with ouabain. shares compounds with Cl transport mod. HEK293-KCC2, thallium flux FluoZin2 fluorescence; bidirectional: low = inhibitor, high = activator. raw Tl+ flux slope (below DMSO = inhibition, above = activation) at 10 µM. hit rate 48% among 3,700. AID 1717;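 active = thallium flux slope beyond 3 SD from same-plate DMSO control mean in most replicates, usually higher, sometimes lower; inconclusive = repeat tests gave conflicting results; inactive = no significant difference from controls in most replicates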;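 note: slope of initial-normalized fluorescence between seconds 10 and 20 after thallium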
HEK293 Tl flux2 = acts in parental HEK cells, second KCC2 counter-screen. shares compounds with Cl transport mod. HEK293 parental, thallium flux FluoZin-2 fluorescence slope. thallium flux slope at 10 µM. hit rate 33% among 3,700;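 active = thallium flux slope above the same plate's solvent-control mean plus 3 SD in both duplicate wells; inconclusive = duplicate wells that disagreed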;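 note: run without ouabain in cells lacking the KCC2 cotransporter; slope of fluorescence scaled to its starting value between 10 and 20 s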
Numbers without * were called inactive; ? = inconclusive; . = no result shown. Sampled rows, rich in hits. Any-hit rate of the full collection: about 12%.

SMILES	Cl transport mod	ROMK primary	L major viab	Ins promoter up	INS promoter inh	WT yeast gro inh	KCC2 secondary	KCC2 bumet counter	KCC2 secondary2	HEK counter1	KCC2 ouabain	HEK293 Tl flux2
CCOC(=O)C1(CCCc2ccccc2)CCN(C(=O)c2cc(C)nc(C)n2)CC1	-0.71	-0.46	-6	-0.26	.	-9	.	.	.	.	.	.
Cc1ccccc1/C=N/n1c(-c2cc(-c3ccccc3)n[nH]2)n[nH]c1=S	-0.084	.	.	.	.	.	.	.	.	.	.	.
Cc1cc(C(F)F)n2nc(C(=O)Nc3sc4c(c3C#N)CCC4)nc2n1	0.025	0.7	-1	1.5	-31	0	.	.	.	.	.	.
CCOC(=O)N1CCC(NC(=O)C2=C(C)C(=O)OC23CCC(C)CC3)CC1 (stereo not given)	0.53	.	-2	1.3	.	-1	.	.	.	.	.	.
CCCN(CCC)C(=O)CC(c1ccccc1)c1cc(C)ccc1O (stereo not given)	.	-0.91	14	-0.62	-22	23	.	.	.	.	.	.
O=C(CCn1nnc2ccccc21)N1CCC(O)(c2cccc(F)c2)CC1	0.75	-0.68	-4	0.32	-30	13	.	.	.	.	.	.
COc1ccc(CCn2cnc(=O)c(C#N)c2C)cc1OC	-0.16	-0.13	-4	-0.11	36	-17	.	.	.	.	.	.
Cc1ccc(NC(=S)NC(=O)c2c(-c3ccccc3Cl)noc2C)cc1	5.4*	.	3	-0.25	0	5	0.0075	0.035*	0.028	0.015*	0.037*	?
O=C1c2ccccc2C(=O)N1c1ncc(Cc2ccc(Cl)cc2)s1	-0.88	1.8	-5	-0.32	-12	1	.	.	.	.	.	.
CC(C)n1c(=S)[nH]c2scc(-c3cccs3)c2c1=O	110*	.	.	-0.15	.	.	0.023*	0.092*	0.088*	0.09*	0.093*	0.085*
Cc1cccc(C)c1NC(=O)CSc1nnc(Cn2nnc(-c3ccccc3)n2)n1-c1ccccc1	-5.3*	.	5	.	-29	-11	0.0078	0.0057	0.032	0.0072	0.022	0.01
CCOC(=O)c1cc2c(ccn2C)n1CC(=O)N1CCC(Cc2ccccc2)CC1	-5.9*	.	95*	-3.6	-6	19	0.011	0.0057	?	0.0079	0.016*	0.012
C=CCN(CC=C)C(=S)NC(=O)c1ccc(OC)cc1	71*	2.3	8	-0.7	.	27	0.053*	0.12*	0.09*	0.099*	0.093*	0.096*
Cc1nc2ccccc2c2c1C(=O)N(C1CCCCCCC1)C2=O	-4.8*	.	-4	0.22	-17	-7	0.01	?	0.033	0.0076	0.022	0.01
Cc1cccc(NC(=O)CSc2nnc(CSc3nc(C)cc(C)n3)n2Cc2ccco2)c1	.	-2.2	2	-0.76	.	-2	0.0066	0.0041	0.03	?	0.016	0.0093
COc1ccc(/C=C/C(=O)NC(=S)NNC(=O)c2cccs2)cc1	12*	1.4	0	-0.93	.	-15	0.0079	0.023*	0.038	0.022*	0.037*	0.021*
Cc1cccc(OCC(=O)Nc2nc3ccc([N+](=O)[O-])cc3s2)c1	1.1	-0.12	7	1.6	.	25	.	.	.	.	.	.
CC(=O)Nc1ccc(NC(=O)C2CCCN(C(=O)c3ccc(Cl)cc3)C2)cc1 (stereo not given)	0.027	-0.31	4	0.05	7	-6	.	.	.	.	.	.
C#CC(C)(CC)NC(=O)Cn1nnc(-c2ccc(S(C)(=O)=O)cc2)n1 (stereo not given)	-0.79	.	3	-0.67	.	-11	.	.	.	.	.	.
CCN(CC)c1c([N+](=O)[O-])ncn1C	.	-1.8	0	.	-33	-1	0.011	0.0062	0.034	?	0.019	?
